The values that follow come from PubChem BioAssay AID652197 (Broad Institute, 2013).

Broadly, the inhibition is the relative decrease from the control value, in per cent.

Where “and” joins values, the source holds several entries; their conditions need not be identical. Equal entries are not always repeated. In all, about 340,000 compounds went through this assay and about 500 (0.15%) were called active. The list comes from a sample in which actives are over-represented; it also holds similar structures and randomly drawn compounds. Unmarked numbers belong to inactive results.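 Rule for the calls: active = mean replicate inhibition of at least 30%, or all replicates individually reaching that 30% level; inactive = mean below 30% and not every replicate reaching it.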

Sequence of Endoplasmic reticulum aminopeptidase 1 (Homo sapiens) (Q9NZ08 whole entry, looked up): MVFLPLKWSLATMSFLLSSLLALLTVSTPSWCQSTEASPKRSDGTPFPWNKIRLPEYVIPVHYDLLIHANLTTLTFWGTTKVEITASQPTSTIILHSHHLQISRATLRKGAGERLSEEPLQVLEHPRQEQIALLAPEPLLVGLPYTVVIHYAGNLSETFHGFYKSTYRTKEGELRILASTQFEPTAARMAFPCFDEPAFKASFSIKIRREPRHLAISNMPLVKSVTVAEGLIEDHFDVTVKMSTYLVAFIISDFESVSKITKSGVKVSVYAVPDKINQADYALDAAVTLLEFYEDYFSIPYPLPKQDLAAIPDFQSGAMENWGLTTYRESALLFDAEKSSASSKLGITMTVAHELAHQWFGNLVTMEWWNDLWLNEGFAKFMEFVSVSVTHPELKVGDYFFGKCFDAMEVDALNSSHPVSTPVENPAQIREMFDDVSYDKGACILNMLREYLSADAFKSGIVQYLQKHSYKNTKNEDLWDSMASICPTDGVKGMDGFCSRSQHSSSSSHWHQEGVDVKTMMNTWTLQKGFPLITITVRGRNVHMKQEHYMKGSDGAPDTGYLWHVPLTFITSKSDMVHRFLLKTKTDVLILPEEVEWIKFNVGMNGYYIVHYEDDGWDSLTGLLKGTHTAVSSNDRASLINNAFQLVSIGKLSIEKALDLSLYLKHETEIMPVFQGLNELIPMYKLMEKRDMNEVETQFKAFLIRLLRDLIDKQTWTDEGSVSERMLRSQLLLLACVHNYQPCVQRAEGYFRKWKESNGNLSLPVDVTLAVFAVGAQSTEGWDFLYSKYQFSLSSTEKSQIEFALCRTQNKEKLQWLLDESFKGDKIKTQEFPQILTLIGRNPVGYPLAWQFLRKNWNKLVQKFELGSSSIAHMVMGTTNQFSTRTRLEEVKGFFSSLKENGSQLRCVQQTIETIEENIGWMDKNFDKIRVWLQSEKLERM

This assay concerns the target Endoplasmic reticulum aminopeptidase 1 (Homo sapiens) (UniProt Q9NZ08). The experiment in a line: human ERAP1 aminopeptidase inhibitors, primary screen, biochemical, single point, plate reader (AID 652197).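 Note: 0% = neutral control wells and 100% = L-leucinethiol positive control wells.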 The conditions noted are these: recombinant ERAP1, Leu-AMC fluorescence, 60 min; at 10.7 µM; hits give high values.
For `COc1ccc(C#Cc2cnc3c(c2)C(=O)N([C@H](C)CO)C[C@@H](C)[C@@H](CN(C)C(=O)CN(C)C)O3)cc1`, the inhibition is 6.88%.
The value for `O=C(Cc1ccccn1)N[C@H]1CC[C@H](CCn2cc(-c3ccc(F)cc3)nn2)O[C@H]1CO` was -3.36%.
For `CNC(=O)C[C@@H]1CC[C@@H]2[C@H](COC[C@@H](O)CN2S(=O)(=O)c2ccccc2Cl)O1`, the inhibition is 0.052%.
In the case of `O=C(NC1Cc2ccccc2C1)[C@H]1[C@H](CO)[C@H]2Cn3c(ccc(C4=CCCCC4)c3=O)[C@H]2N1CC1CC1`, the inhibition was -5.27%.
The value for `CC(=O)N(C1=C(Cl)C(=O)c2ccccc2C1=O)c1ccc(C(=O)O)cc1` was 84.4% (active).
The value for `Cc1ccc(COC(=O)CN2C(=O)NC3(CCCC3)C2=O)cc1` was -3.32%.
Take `Cc1ccc(CCCOC(=O)C[N+]2(C)CCCCC2)cc1`: the inhibition was 30.8% (active).
Turning to `CCCNC(=O)Nc1ccc2c(c1)OC[C@H](C)N(CCC(F)(F)F)C[C@H](C)[C@@H](OC)CN(C)C2=O`, the inhibition is 1.36%.
For `CNC(=O)C[C@H]1CC[C@@H]2[C@H](COc3ccc(NC(=O)Nc4ccc(F)c(F)c4)cc3C(=O)N2C)O1`, the inhibition was 0.113%.
The value for `Nc1nc2c(ncn2[C@@H]2O[C@H](C(=O)N[C@H](Cc3ccccc3)C(=O)NCC3CCCCC3)[C@@H](O)[C@H]2O)c(=O)[nH]1` was 2.44%.
For the compound `CCCNC(=O)Nc1ccc2c(c1)C(=O)N(C)C[C@H](OC)[C@H](C)CN[C@@H](C)CO2`, the inhibition was -2.85%.
Regarding `CC(=O)NC[C@H]1[C@@H](c2ccc(C#CC(C)C)cc2)[C@@H](CO)N1Cc1ccccn1`, the inhibition is 3.95%.
The value for `CN(C)C(=O)C[C@@H]1C[C@H]2c3cc(NC(=O)Nc4ccccc4F)ccc3O[C@H]2[C@@H](CO)O1` was -1.15%.
Take `CCN(CC)CCn1cnc2c1c(=O)[nH]c(=O)n2Cc1ccccc1`: the inhibition is -0.129%.
For the compound `Cc1ccc2nc3c(cc(C(=O)NCCc4ccccc4)c(=N)n3CC3CCCO3)c(=O)n2c1` (configuration not stated), the inhibition is -79.5%.
With `O=C(O)C[C@@H]1C[C@@H]2c3cc(NC(=O)NC4CCCC4)ccc3O[C@@H]2[C@H](CO)O1` the figure was 0.604%; with `O=C(OCC(=O)N1CCN(C(=O)c2ccco2)CC1)c1cccc(O)c1`, -0.23%; with `COc1ccccc1S(=O)(=O)N1C[C@@H]2N[C@H](C1)C2c1ccc(-c2cccc(C)c2)cc1` (some centres not stated), 4.06% and 6.11%.
Take `CO[C@H]1CN(C)C(=O)c2ccc(NC(=O)CC(F)(F)F)cc2OC[C@H](C)N(C(=O)C2CC2)C[C@H]1C`: the inhibition is 1.15%.
For `C[C@H]1CCCCO[C@H](CN(C)C(=O)NC2CCCCC2)[C@@H](C)CN([C@@H](C)CO)C(=O)c2cc(NC(=O)Nc3ccc4c(c3)OCO4)ccc2O1`, the inhibition was -0.479%.
The value for `C[C@@H]1CN([C@H](C)CO)C(=O)c2cc(NS(C)(=O)=O)ccc2O[C@H]1CN(C)C(=O)Nc1cccc2ccccc12` was 0.237%; that for `CCNC(=O)Nc1ccc2c(c1)C(=O)N(C)[C@H]1CC[C@@H](CC(=O)N[C@@H](C)c3ccccc3)O[C@H]1CO2` was -1.42%; that for `Cc1cc(=O)oc2c3c(cc(OCC(=O)N[C@H](C(=O)O)c4ccccc4)c12)OC(C)(C)CC3` was 15.5%.
With `COCCNC(=O)Nc1ccc2nc(-c3ccco3)c(-c3ccco3)nc2c1` the figure was 30.5% (active); with `C[C@H](CO)N1C[C@H](C)[C@H](CN(C)C(=O)Nc2ccc(C(F)(F)F)cc2)Oc2ccc(NS(=O)(=O)c3cn(C)cn3)cc2CC1=O`, 2.19%.
For `CCC(=O)N1[C@H](C(=O)NC2CCC2)[C@@H](CO)[C@@H]2Cn3c(cccc3=O)[C@@H]21`, the inhibition is -1.13%.
The value for `COc1ccc(NC(=O)N(C)C[C@H]2Oc3ccc(N(C)C)cc3C(=O)N([C@@H](C)CO)C[C@H]2C)cc1` was 3.18%.
As for `CC(=O)O[C@H]1CC[C@@]2(C)[C@@H](CC[C@@H]3[C@@H]2CC[C@]2(C)[C@@H](C(C)(C)O)C[C@@H]32)C1`, the inhibition is -4.42%.
The value for `CN(C)C(=O)C[C@H]1C[C@H]2c3cc(NC(=O)Nc4ccc(C(F)(F)F)cc4)ccc3O[C@H]2[C@@H](CO)O1` was -0.814%; that for `O=C1CN(C(=O)CN2C(=O)NC3(CCCCC3)C2=O)c2ccccc2N1` was -1.69%; that for `CCCN1C[C@H](C)[C@@H](OC)CN(C)C(=O)c2ccc(NC(=O)c3cnccn3)cc2OC[C@H]1C` was 4.52%.
For the compound `COc1ccc(-c2ccc([C@@H]3[C@H](CN(C)S(C)(=O)=O)N[C@@H]3CO)cc2)cc1`, the inhibition is -0.559%.
With `Cc1noc(C)c1NC(=O)N(C)C[C@@H]1OCCCC[C@H](C)Oc2ccc(NS(=O)(=O)c3c(C)noc3C)cc2C(=O)N([C@@H](C)CO)C[C@@H]1C` the figure was -2.92%.
With `O=C(Cc1ccccc1)N1C[C@@H]2[C@H](c3ccccc31)[C@@H](CO)N2C(=O)C1CCOCC1` the figure was -0.84%.
In the case of `C/C=C/c1ccc2c(c1)O[C@H](CN(C)Cc1cccc(F)c1)[C@H](C)CN([C@H](C)CO)S2(=O)=O`, the inhibition is 3.38%.
For `C[C@@H]1CCCCO[C@@H](CN(C)S(=O)(=O)c2cccs2)[C@H](C)CN([C@H](C)CO)C(=O)c2cc(NC(=O)CCCN(C)C)ccc2O1`, the inhibition was 0.521%.
`C[C@H](NC(=O)[C@@H]1[C@@H](CO)[C@@H]2Cn3c(ccc(-c4cccc(F)c4)c3=O)[C@@H]2N1C)c1ccccc1`: the inhibition is 5.74%.
Take `CCC(=O)N1CCC2(CC1)CN(S(C)(=O)=O)[C@@H](CO)c1c2c2ccc(OC)cc2n1C`: the inhibition was -0.517%.
With `C[C@@H]1CN([C@H](C)CO)C(=O)c2cc(NC(=O)c3ccncc3)ccc2O[C@@H](C)CCCCO[C@@H]1CN(C)CC1CC1` the figure was -0.674%.
As for `Cc1c(C)c2c(OCC(=O)N[C@@H](C(=O)O)c3ccccc3)cc3c(c2oc1=O)CCC(C)(C)O3`, the inhibition was 31.7% (active).
In the case of `C[C@@H]1CCCCO[C@H](CN(C)C)[C@@H](C)CN([C@H](C)CO)C(=O)c2cc(N(C)C)ccc2O1`, the inhibition was -1.68%.
The value for `O=C(O)c1[nH]c2ccccc2c1C(c1cccc(O)c1)c1c(C(=O)O)[nH]c2ccccc12` was 34.8% (active); that for `O=C(OCC(=O)N1CCN(C(=O)c2ccco2)CC1)c1ccc(Cl)c(Cl)c1` was 0.999%; that for `CC(C)NC(=O)N(C)C[C@@H]1Oc2ccc(N(C)C)cc2CC(=O)N([C@H](C)CO)C[C@@H]1C` was 2.87%.
The value for `O=C(C1CCC1)N1CC(=O)N2[C@H](C1)[C@@H](c1ccc(-c3ccccc3F)cc1)[C@@H]2CO` was -0.661%; that for `CO[C@@H]1CN(C)C(=O)c2cc(NC(=O)NC3CCCCC3)ccc2OC[C@@H](C)N(C(C)=O)C[C@H]1C` was 1.39%; that for `COc1ccccc1S(=O)(=O)N[C@@H]1C=C[C@H](CC(=O)NCc2cccc(F)c2)O[C@H]1CO` was 0.371%.
In the case of `O=C1CNC[C@H]2[C@@H](c3ccc(C4=CCCC4)cc3)[C@@H](CO)N12`, the inhibition is -1.67%.
In the case of `CN1CCCCC(NC(=O)C(C)(C)C)C1=O` (configuration not stated), the inhibition is -3.81%.
With `CC(C)c1cn(CC[C@@H]2CC[C@@H](NC(=O)C3CC3)[C@H](CO)O2)nn1` the figure was -4.66%.
The value for `C[C@@H](NC(=O)C[C@H]1C[C@@H]2c3cc(NC(=O)C4CCC4)ccc3O[C@@H]2[C@@H](CO)O1)c1ccccc1` was -1.46%; that for `C/C=C/c1ccc2c(c1)[C@H]1[C@H](CCN1S(=O)(=O)c1cn(C)cn1)[C@H](CO)N2` was -3.06%; that for `CC(=O)N1Cc2cc(C(=O)NCc3cc(F)cc(F)c3)nc(-c3cccc(C4=CCCC4)c3)c2[C@@H]1CCO` was 3.25%.
With `CN(C)C(=O)c1cccc(-c2ccc([C@H]3[C@@H](CO)N4C(=O)CN(C(=O)C5CC5)C[C@@H]34)cc2)c1` the figure was 0.435%; with `Nc1nc(NCC(=O)O)nc(N2CCCCCC2)c1[N+](=O)[O-]`, 4.98%; with `Cc1noc(C)c1NC(=O)N(C)C[C@@H]1OCCCC[C@H](C)Oc2ccc(NC(=O)C3CCCCC3)cc2C(=O)N([C@H](C)CO)C[C@@H]1C`, 1.95%.
On to `C[C@@H]1CN([C@@H](C)CO)C(=O)c2c(c3ccccc3n2C)-c2ccccc2CO[C@@H]1CN(C)Cc1ccc2c(c1)OCCN2C`, for which the inhibition was 2.84%.
As for `CC(C)NC(=O)N1[C@H](CO)[C@H](c2ccccc2)C12CN(C(=O)Cc1cccnc1)C2`, the inhibition was 0.883%.
`COC(=O)C[C@@H]1CC[C@H]2[C@H](COc3ccc(NC(=O)c4ccccc4F)cc3C(=O)N2C)O1`: the inhibition was 0.852%.
With `COc1ccc2c3c([nH]c2c1)[C@H](CO)N(C(=O)C1CCC1)CC31CCN(Cc2cccc(F)c2)CC1` the figure was 0.436%; with `COc1cccc(S(=O)(=O)N2[C@@H]3CNC[C@H]2C3c2ccc(-c3ccccc3OC)cc2)c1` (some centres not stated), -1.91% and -0.285%; with `CN1C(=O)c2cc(NC(=O)C3CC3)ccc2OC[C@H]2O[C@H](CC(=O)O)CC[C@H]21`, -5.19%.
The value for `COC(=O)C[C@H]1C[C@H]2c3cc(NC(=O)Nc4ccccc4F)ccc3O[C@H]2[C@H](CO)O1` was -1.68%; that for `C[C@@H]1CN([C@H](C)CO)C(=O)Cc2cc(NC(=O)CCC(F)(F)F)ccc2O[C@@H]1CN(C)CC1CCCCC1` was 0.143%.
The value for `C/C=C/c1ccc([C@H]2[C@@H](CO)N(C(=O)CN(C)C)C23CN(C(=O)C2CCCC2)C3)cc1` was -0.32%; that for `O=C(Nc1ccccc1F)N1CC(=O)N2[C@@H](CO)[C@H](c3ccc(C#CC4CCCC4)cc3)[C@@H]2C1` was -1.61%; that for `CO[C@H]1CN(C)C(=O)c2ccc(NC(=O)C3CC3)cc2OC[C@@H](C)N(C(=O)CN2CCOCC2)C[C@H]1C` was 5.08%.
